Source: PubChem BioAssay (EPA / NIEHS)
Inconclusive results are not listed. The source made the active and inactive calls. Rule for the calls: active = hit-call score of the fitted dose curve at least 0.9, where 1 is the maximum; inconclusive = response in the unintended direction; inactive = score below 0.9.

target: rat Peripheral-type Benzodiazepine Receptor (PBR), Tspo (gene 24230) (UniProt P16257); assay: NVS_MP_rPBR: NovaScreen (NVS) Membrane Protein Assay for rat Peripheral-type Benzodiazepine Receptor (PBR) (AID 2283335)
In short: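 Rat kidney membranes; radioligand binding with displacement, filter-based scintillation counting, 1 h incubation. Primary screen in duplicate at 25 uM, actives followed in concentration series; loss of binding vs DMSO.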

rat Peripheral-type Benzodiazepine Receptor (PBR), Tspo (gene 24230), sequence (P16257 whole entry, looked up): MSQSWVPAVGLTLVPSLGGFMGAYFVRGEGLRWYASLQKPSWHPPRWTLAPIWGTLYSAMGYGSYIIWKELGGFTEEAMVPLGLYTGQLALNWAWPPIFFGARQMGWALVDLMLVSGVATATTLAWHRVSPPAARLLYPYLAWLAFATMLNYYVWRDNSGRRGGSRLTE

| Structure (SMILES) | outcome | AC50 |
| --- | --- | --- |
| CCCCN(CC)c1c([N+](=O)[O-])cc(C(F)(F)F)cc1[N+](=O)[O-] | inactive | – |
| C#CC(C)(C)NC(=O)c1cc(Cl)cc(Cl)c1 | – | 0.19 µM (active) |
| CCOP(=S)(OCC)SCCSCC | – | 17.9 µM (active) |
| CCOP(=S)(OCC)Oc1ccc([N+](=O)[O-])cc1 | – | 3.61 µM (active) |
| C=C(C)[C@H]1Cc2c(ccc3c2O[C@@H]2COc4cc(OC)c(OC)cc4[C@@H]2C3=O)O1 | – | 4.23 µM (active) |
| CCC(CC)Nc1c([N+](=O)[O-])cc(C)c(C)c1[N+](=O)[O-] | inactive | – |
| CCCSP(=O)(OCC)Oc1ccc(Br)cc1Cl (centres undefined) | – | 0.28 µM (active) |
| CCC(=NOC/C=C/Cl)C1=C(O)CC(C2CCOCC2)CC1=O (centres undefined) | inactive | – |
| CNc1cnn(-c2cccc(C(F)(F)F)c2)c(=O)c1Cl | – | 4.99 µM (active) |
| CC(C)N(C(=O)SCC(Cl)=C(Cl)Cl)C(C)C | – | 45.6 µM (active) |
| CON=C(C(=O)OC)c1ccccc1CON=C(C)c1cccc(C(F)(F)F)c1 | – | 0.612 µM (active) |
| C#CCC1=C(C)C(OC(=O)C2C(C=C(C)C)C2(C)C)CC1=O (centres undefined) | – | 20 µM (active) |
| CC1(C(=O)Nc2ccc(O)c(Cl)c2Cl)CCCCC1 | – | 0.47 µM (active) |
| CCOP(=S)(Oc1cnc(C(C)(C)C)nc1)OC(C)C (centres undefined) | inactive | – |
| CCOP(=S)(OCC)Oc1cc(C)nc(C(C)C)n1 | – | 1.3 µM (active) |
| CN(C)[C@@H]1C(=O)C(C(N)=O)=C(O)[C@@]2(O)C(=O)C3=C(O)c4c(O)cccc4[C@@](C)(O)[C@H]3[C@H](O)[C@@H]12 | inactive | – |
| CCCSP(=O)(OCC)SCCC | – | 11.5 µM (active) |
| C[N+]1(C)CCCCC1 | inactive | – |
| CC(COc1ccc(Oc2ccccc2)cc1)Oc1ccccn1 (centres undefined) | inactive | – |
